{"source": "PubChem BioAssay (NCATS)", "note": "Several values for one entry are separate records, joined by “and”; a condition that tells them apart may be missing. Identical values can stand only once. Results filed as inconclusive are left out. A number with no mark means an inactive call. Activity calls are given as the source filed them. Calls come from the whole dose curve; as a rule, active = well fitted cell-killing curve with a large enough effect; inconclusive = small, poorly fitted or top-dose-only effect; inactive = flat fitted curve, though single readings scatter. Potency is the fitted concentration of half-maximal effect.", "data": [{"test": "Cell Viability - LYMP2-014 (AID 983); note: nearly all actives have a fitted effect of over 50% in size", "conditions": "LYMP2-014 lymphoblastoid cells, viability qHTS; series mostly up to 92.2 µM; activity change, negative = cytotoxicity: at the top concentration", "text": "NIH Chemical Genomics Center [NCGC]\nNIH Molecular Libraries Screening Centers Network [MLSCN]\nNational Institutes of Environmental Health Sciences [NIEHS]\nNational Toxicology Program [NTP]\nWe have developed a 1536-well cell-based assay for quantitative high throughput screening (qHTS) against a number of cell lines to determine in vitro cytotoxicity of small molecules. This particular assay uses a human lymphoblastoid cell line (LYMP2-014) purchased from Coriell Institute for Medical Research.\nNCGC Assay Protocol Summary:\nThe CellTiter-Glo luminescent cell viability assay (Promega) is a homogeneous method to measure the number of viable cells in culture. The end point readout of this assay is based on quantitation of intracellular ATP, an indicator of metabolic activity, using the luciferase reaction. Luciferase catalyzes the oxidation of beetle Luciferin to oxyluciferin and light in the presence of ATP. The luminescent signal is proportional to amount of ATP present.\nUsing the CellTiter-Glo luminescent cell viability assay, the amount of cellular ATP was measured in the lymphoblastoid cell line with complete culture medium following compound treatment for 24 hours. The assay was performed in opaque white Kalypsys 1536-well plates. In the screen, tetraoctylammonium bromide was used as positive control. Library compounds were measured for their ability to cause acute toxicity in the cell line, as reflected by a decrease in intracellular ATP levels, in a concentration-dependent manner. […] AC50 values were determined from concentration-response data modeled with the standard Hill equation.\nqHTS protocol for CellTiter Glo lymphoblastoid cellular assay\n[Step] [Parameter] [Value] [Description]\n1. Reagent; 5 uL; 2500 lymphoblastoid cells/well\n2. Time; 5 hr; 37 C incubation\n4. Controls; 23 nL; Tetraoctylammonium bromide 6.4pM to 92 uM\n5. Time; 24 hr; 37 C incubation\n6. Reagent; 5 uL; CellTiter Glo reagent\n7. Time; 30 min; Room Temperature\n8. Detection; Luminescence; Viewlux plate reader\nKeywords: cell viability, cytotoxicity, lymphoblastoid cell line, luminescence, NTPHTS, NTPHTS_NCGC, NIEHS, DSSTox, MLSMR, MLSCN, NIH Roadmap, qHTS, NCGC", "units": {"activity change, negative = cytotoxicity": "%"}, "values": [{"compound": "Cc1ccccc1C", "Potency": "inactive"}, {"compound": "CCCN(CCC)C(=O)SCC", "activity change, negative = cytotoxicity": -1.35}, {"compound": "Cc1c(N=C=O)cccc1N=C=O", "activity change, negative = cytotoxicity": -0.382}, {"compound": "Nc1ccc(S(=O)(=O)O)cc1", "activity change, negative = cytotoxicity": 1.27}, {"compound": "O=C(O)CC(C(=O)O)C(CC(=O)O)C(=O)O", "note": "(stereo not given)", "activity change, negative = cytotoxicity": -10}, {"compound": "Nc1ccc(Cl)cc1Cl", "activity change, negative = cytotoxicity": -4.62}, {"compound": "O=C(O)c1ccccc1", "activity change, negative = cytotoxicity": -3.87}, {"compound": "CCO", "activity change, negative = cytotoxicity": -3.59}, {"compound": "NC1=NC(S)C2N=CN=C2N1", "note": "(stereo not given)", "Potency": "15.8 µM (active)"}, {"compound": "CC(C)=CCCC(C)CCO", "note": "(stereo not given)", "activity change, negative = cytotoxicity": -6.22}, {"compound": "CCCCOCCO", "Potency": "inactive"}, {"compound": "C=CC(=O)OCCOCCOCCOCCOC(=O)C=C", "Potency": "20 µM (active) and 25.1 µM (active)"}, {"compound": "c1ccccc1", "Potency": "inactive"}, {"compound": "CCC(C)c1ccccc1O", "note": "(stereo not given)", "Potency": "inactive"}, {"compound": "COC(=O)c1ccc(C)cc1", "activity change, negative = cytotoxicity": -3.38}, {"compound": "O=C(/C=C/c1ccc(O)c(O)c1)O[C@@H](C(=O)O)[C@@H](OC(=O)/C=C/c1ccc(O)c(O)c1)C(=O)O", "activity change, negative = cytotoxicity": -6.32}, {"compound": "CCCCCCCCCCCCCCC1CO1", "note": "(stereo not given)", "activity change, negative = cytotoxicity": -4.96}, {"compound": "O[C@@H]([C@H](O)[C@@H](O)CBr)[C@@H](O)CBr", "activity change, negative = cytotoxicity": -3.27}, {"compound": "COCC(=O)O", "activity change, negative = cytotoxicity": 2.38}, {"compound": "Cc1ccc([N+](=O)[O-])cc1N", "activity change, negative = cytotoxicity": 7.29}, {"compound": "c1ccc2c(c1)c1cccc3ccc4cccc2c4c31", "activity change, negative = cytotoxicity": -11.7}, {"compound": "CN(C)CCCCCCN(C)C", "activity change, negative = cytotoxicity": -15.9}, {"compound": "CCCCCCCCCCCCCC(=O)O", "activity change, negative = cytotoxicity": -3.55}, {"compound": "O=C1CCc2ccccc2O1", "activity change, negative = cytotoxicity": -3.63}, {"compound": "Cc1ccc(N)c([N+](=O)[O-])c1", "activity change, negative = cytotoxicity": -7.28}, {"compound": "c1ccc2scnc2c1", "activity change, negative = cytotoxicity": 5.2}, {"compound": "C=CC(=C)CCC=C(C)C", "activity change, negative = cytotoxicity": 3.8}, {"compound": "OCCNCCO", "activity change, negative = cytotoxicity": 1.06}, {"compound": "Cc1cccc([N+](=O)[O-])c1C", "activity change, negative = cytotoxicity": -1.85}, {"compound": "C1OCOCO1", "activity change, negative = cytotoxicity": -6.46}, {"compound": "O=[N+]([O-])c1cccc(Cl)c1Cl", "activity change, negative = cytotoxicity": 0.258}, {"compound": "COc1ccc(/C=C/c2cc(OC)cc(=O)o2)cc1", "activity change, negative = cytotoxicity": -2.08}, {"compound": "CCO[Si](CCCN)(OCC)OCC", "activity change, negative = cytotoxicity": 0.13}, {"compound": "CC12CCC(CC1=O)C2(C)C", "note": "(stereo not given)", "activity change, negative = cytotoxicity": -2.67}, {"compound": "COc1cc(/C=C/c2ccccc2)oc(=O)c1", "activity change, negative = cytotoxicity": 0.646}, {"compound": "c1ccc2c(c1)[nH]c1ccccc12", "activity change, negative = cytotoxicity": 0.239}, {"compound": "O=NO", "Potency": "inactive"}, {"compound": "Cc1ccc([N+](=O)[O-])c(C)c1", "activity change, negative = cytotoxicity": -1.82}, {"compound": "C=CCc1ccc(OC)c(OC)c1", "activity change, negative = cytotoxicity": -1.6}, {"compound": "CCCCCCCCO", "activity change, negative = cytotoxicity": -0.287}]}]}
